{"source": "the supplement of paper PMC8728848", "binders": {"B1": {"name": "ArathEULS3 TAP (Arabidopsis thaliana) (protein)", "chain": "IDENLYFQGGSMDEKTTGWRGGHVVEGLAGELEQLRARLEHHPQGQREPGGGGSLEITSLYKKAGFMEHHHQHHRHHQRDDGEDDRQSFGVPPPHVDAPPQPHGLYQSQPHFDPYAPTPQAPAPYRSETQFEPHAPPPYRSEPYFETPAPPPSFGHVSHVGHQSPNESYPPEHHRYGGYQQPSNSLLESHGDHSGVTHVAHHSSNQPQSSSGVYHKPDENRLPDNLAGLAGRATVKVYSKAEPNYNLTIRDGKVILAPADPSDEAQHWYKDEKYSTKVKDADGHPCFALVNKATGEAMKHSVGATHPVHLIRYVPDKLDESVLWTESKDFGDGYRTIRMVNNTRLNVDAYHGDSKSGGVRDGTTIVLWDWNKGDNQLWKIFPF"}}, "test_in_all_cases": "glycan array binding signal (z-score within array); higher = stronger binding", "conditions_in_all_cases": "glycan notation: IUPAC condensed, linker removed", "key": {"Fuc(a1-2)Gal(b1-3)GlcNAc": {"target": "Fuc(a1-2)Gal(b1-3)GlcNAc", "in_short": "(§1)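 Glycan array data were curated from 3228 arrays in the Consortium for Functional Glycomics database and kept only where the protein sequence was available. Glycan names were converted to IUPAC-condensed notation, and columns mapping to the same glycan were averaged. The binding signal is a within-array Z-score, averaged across arrays of the same protein sequence at different concentrations or buffers and across linkers. Negative Z-scores can be read as non-binding.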"}, "[1]": {"target": "Fuc(a1-2)Gal(b1-3)GlcNAc(b1-3)Gal(b1-4)Glc", "in_short": "as §1"}, "[2]": {"target": "Fuc(a1-2)Gal(b1-4)GlcNAc(b1-3)Gal(b1-4)GlcNAc(b1-2)Man(a1-3)[Fuc(a1-2)Gal(b1-4)GlcNAc(b1-3)Gal(b1-4)GlcNAc(b1-2)Man(a1-6)]Man(b1-4)GlcNAc(b1-4)GlcNAc", "in_short": "as §1"}, "[3]": {"target": "Fuc(a1-2)Gal(b1-4)[Fuc(a1-3)]GlcNAc(b1-2)Man(a1-3)[Fuc(a1-2)Gal(b1-4)[Fuc(a1-3)]GlcNAc(b1-2)Man(a1-6)]Man(b1-4)GlcNAc(b1-4)[Fuc(a1-6)]GlcNAc", "in_short": "as §1"}, "[4]": {"target": "Fuc(a1-2)Gal(b1-4)[Fuc(a1-3)]GlcNAc(b1-3)Gal(b1-4)[Fuc(a1-3)]GlcNAc", "in_short": "as §1"}, "[5]": {"target": "Fuc(a1-2)Gal(b1-4)[Fuc(a1-3)]GlcNAc(b1-3)GalNAc", "in_short": "as §1"}, "[6]": {"target": "Fuc(a1-2)Gal6S(b1-3)GlcNAc6S", "in_short": "as §1"}, "Fuc(a1-2)Gal6S(b1-4)Glc": {"target": "Fuc(a1-2)Gal6S(b1-4)Glc", "in_short": "as §1"}, "[7]": {"target": "Fuc(a1-2)[Gal(a1-3)]Gal(b1-4)GlcNAc(b1-2)Man(a1-3)[Fuc(a1-2)[Gal(a1-3)]Gal(b1-4)GlcNAc(b1-2)Man(a1-6)]Man(b1-4)GlcNAc(b1-4)GlcNAc", "in_short": "as §1"}, "[8]": {"target": "Fuc(a1-2)[GalNAc(a1-3)]Gal(b1-4)GlcNAc(b1-2)Man", "in_short": "as §1"}, "[9]": {"target": "Fuc(a1-3)[Gal(b1-4)]GlcNAc(b1-2)Man(a1-3)[Fuc(a1-3)[Gal(b1-4)]GlcNAc(b1-2)Man(a1-6)]Man(b1-4)GlcNAc(b1-4)GlcNAc", "in_short": "as §1"}, "[10]": {"target": "Fuc(a1-3)[Gal(b1-4)]GlcNAc6S", "in_short": "as §1"}, "[11]": {"target": "Fuc(a1-3)[Gal3S(b1-4)]GlcNAc6S", "in_short": "as §1"}, "Gal(a1-3)Gal": {"target": "Gal(a1-3)Gal", "in_short": "as §1"}, "[12]": {"target": "Gal(a1-3)Gal(b1-3)GlcNAc(b1-3)GalNAc", "in_short": "as §1"}, "Gal(a1-3)GalNAc": {"target": "Gal(a1-3)GalNAc", "in_short": "as §1"}, "[13]": {"target": "Gal(a1-3)[Gal(a1-4)]Gal(b1-4)GlcNAc", "in_short": "as §1"}, "[14]": {"target": "Gal(b1-3)GalNAc(b1-3)Gal(a1-4)Gal(b1-4)Glc", "in_short": "as §1"}, "[15]": {"target": "Gal(b1-3)GlcNAc(a1-6)Gal(b1-4)GlcNAc", "in_short": "as §1"}, "[16]": {"target": "Gal(b1-3)[Fuc(a1-4)]GlcNAc(b1-3)Gal(b1-3)[Fuc(a1-4)]GlcNAc", "in_short": "as §1"}, "[17]": {"target": "Gal(b1-4)GlcNAc(b1-2)[Gal(b1-4)GlcNAc(b1-6)]Man(a1-6)[Gal(b1-4)GlcNAc(b1-2)Man(a1-3)]Man(b1-4)GlcNAc(b1-4)[Fuc(a1-6)]GlcNAc", "in_short": "as §1"}, "[18]": {"target": "Gal(b1-4)GlcNAc(b1-3)Gal(b1-3)GlcNAc", "in_short": "as §1"}, "[19]": {"target": "Gal(b1-4)GlcNAc(b1-3)Gal(b1-4)Glc", "in_short": "as §1"}, "[20]": {"target": "Gal(b1-4)GlcNAc(b1-3)Gal(b1-4)GlcNAc(b1-3)Gal(b1-4)GlcNAc", "in_short": "as §1"}, "[21]": {"target": "Gal(b1-4)GlcNAc(b1-6)Gal(b1-4)GlcNAc", "in_short": "as §1"}, "[22]": {"target": "Gal(b1-4)GlcNAc(b1-6)GalNAc", "in_short": "as §1"}, "Gal3S(b1-3)GlcNAc": {"target": "Gal3S(b1-3)GlcNAc", "in_short": "as §1"}, "Gal3S(b1-4)Glc": {"target": "Gal3S(b1-4)Glc", "in_short": "as §1"}, "Gal3S4S(b1-4)GlcNAc": {"target": "Gal3S4S(b1-4)GlcNAc", "in_short": "as §1"}, "Gal4S(b1-4)GlcNAc": {"target": "Gal4S(b1-4)GlcNAc", "in_short": "as §1"}, "GlcA(b1-3)GlcNAc": {"target": "GlcA(b1-3)GlcNAc", "in_short": "as §1"}, "[23]": {"target": "GlcNAc(a1-4)Gal(b1-4)GlcNAc(b1-3)Gal(b1-4)GlcNAc(b1-3)Gal(b1-4)GlcNAc", "in_short": "as §1"}, "[24]": {"target": "GlcNAc(b1-2)Man(a1-3)[GlcNAc(b1-2)Man(a1-6)]Man(b1-4)GlcNAc(b1-4)[Fuc(a1-6)]GlcNAc", "in_short": "as §1"}, "[25]": {"target": "GlcNAc(b1-2)[GlcNAc(b1-4)]Man(a1-3)[GlcNAc(b1-4)][GlcNAc(b1-2)[GlcNAc(b1-6)]Man(a1-6)]Man(b1-4)GlcNAc(b1-4)[Fuc(a1-6)]GlcNAc", "in_short": "as §1"}, "[26]": {"target": "GlcNAc(b1-3)Gal(b1-4)GlcNAc", "in_short": "as §1"}, "[27]": {"target": "GlcNAc(b1-3)Gal(b1-4)GlcNAc(b1-2)Man(a1-3)[GlcNAc(b1-3)Gal(b1-4)GlcNAc(b1-2)Man(a1-6)]Man(b1-4)GlcNAc(b1-4)GlcNAc", "in_short": "as §1"}}, "note": "Many of the other results were omitted from the sample, so the strongest signals are more common in it than they were."}
{"binder": "B1", "values": [{"measurement": "glycan array binding signal (z-score)", "setting": "Fuc(a1-2)Gal(b1-3)GlcNAc", "value": 0.613}, {"measurement": "glycan array binding signal (z-score)", "setting": "[1]", "value": -0.174}, {"measurement": "glycan array binding signal (z-score)", "setting": "[2]", "value": 2.35}, {"measurement": "glycan array binding signal (z-score)", "setting": "[3]", "value": 1.46}, {"measurement": "glycan array binding signal (z-score)", "setting": "[4]", "value": 0.109}, {"measurement": "glycan array binding signal (z-score)", "setting": "[5]", "value": -0.688}, {"measurement": "glycan array binding signal (z-score)", "setting": "[6]", "value": -0.204}, {"measurement": "glycan array binding signal (z-score)", "setting": "Fuc(a1-2)Gal6S(b1-4)Glc", "value": 1.85}, {"measurement": "glycan array binding signal (z-score)", "setting": "[7]", "value": -0.837}, {"measurement": "glycan array binding signal (z-score)", "setting": "[8]", "value": 0.256}, {"measurement": "glycan array binding signal (z-score)", "setting": "[9]", "value": -0.853}, {"measurement": "glycan array binding signal (z-score)", "setting": "[10]", "value": 2.6}, {"measurement": "glycan array binding signal (z-score)", "setting": "[11]", "value": 0.828}, {"measurement": "glycan array binding signal (z-score)", "setting": "Gal(a1-3)Gal", "value": 3.3}, {"measurement": "glycan array binding signal (z-score)", "setting": "[12]", "value": 0.549}, {"measurement": "glycan array binding signal (z-score)", "setting": "Gal(a1-3)GalNAc", "value": -0.474}, {"measurement": "glycan array binding signal (z-score)", "setting": "[13]", "value": 2.15}, {"measurement": "glycan array binding signal (z-score)", "setting": "[14]", "value": 0.136}, {"measurement": "glycan array binding signal (z-score)", "setting": "[15]", "value": -0.499}, {"measurement": "glycan array binding signal (z-score)", "setting": "[16]", "value": -0.335}, {"measurement": "glycan array binding signal (z-score)", "setting": "[17]", "value": 0.941}, {"measurement": "glycan array binding signal (z-score)", "setting": "[18]", "value": -0.688}, {"measurement": "glycan array binding signal (z-score)", "setting": "[19]", "value": -0.967}, {"measurement": "glycan array binding signal (z-score)", "setting": "[20]", "value": 0.391}, {"measurement": "glycan array binding signal (z-score)", "setting": "[21]", "value": 1.18}, {"measurement": "glycan array binding signal (z-score)", "setting": "[22]", "value": 1.1}, {"measurement": "glycan array binding signal (z-score)", "setting": "Gal3S(b1-3)GlcNAc", "value": -0.162}, {"measurement": "glycan array binding signal (z-score)", "setting": "Gal3S(b1-4)Glc", "value": 0.159}, {"measurement": "glycan array binding signal (z-score)", "setting": "Gal3S4S(b1-4)GlcNAc", "value": 4.33}, {"measurement": "glycan array binding signal (z-score)", "setting": "Gal4S(b1-4)GlcNAc", "value": 0.737}, {"measurement": "glycan array binding signal (z-score)", "setting": "GlcA(b1-3)GlcNAc", "value": -0.1}, {"measurement": "glycan array binding signal (z-score)", "setting": "[23]", "value": 0.236}, {"measurement": "glycan array binding signal (z-score)", "setting": "[24]", "value": -0.928}, {"measurement": "glycan array binding signal (z-score)", "setting": "[25]", "value": -0.659}, {"measurement": "glycan array binding signal (z-score)", "setting": "[26]", "value": -0.59}, {"measurement": "glycan array binding signal (z-score)", "setting": "[27]", "value": -0.107}]}
